NS1 function inh = qHTS Assay for Inhibitors of Influenza NS1 Protein Function. Potency, µM (highest dose often 46.1 µM), without a hit: top-dose activity, positive = more growth. 0.4% of 270,000 active. AID 2326, 2010; calls by dose curve; further: potency means the concentration at half of the fitted maximal effect; actives are rising curves; nearly all actives have a fitted effect of over 50% in size
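Recovery from NS1-induced slow growth read by OD600 in budding yeast switched to galactose assay medium (pH 6.0, -URA) at 1:100 dilution. Compound 23 nl per well; the matching strain lacking NS1 serves as control.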
Pf growth 48h = Primary qHTS for delayed death inhibitors of the malarial parasite plastid, 48 hour incubation | 5.9% of 310,000 active | AID 504832, 2011 | Potency, µM (series often up to 28.7 µM), for inactives: top-dose activity change, negative = inhibition, most hits filed as inhibitors | P. falciparum luciferase growth in erythrocytes, 48 h; further: potency means the concentration at half of the fitted maximal effect; on the % scale 0 is the no-effect control and ±100 the full control effect
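Luminescence readout; reporter = integrated firefly luciferase in P. falciparum. RBC culture at 2% hematocrit, 0.1% parasitemia final, 37 C/5% CO2; decreased signal taken as growth inhibition.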
Shiga inhibitor = A qHTS for Small Molecule Inhibitors of Shiga Toxin | Vero cells, Shiga toxin protein synthesis inhibition reporter | inhibition, % at 38.7 µM | 9.2% of 290,000 active | AID 2315, 2010; in the data active means inhibition mostly above about 28%, no sharp cut-off; inactive means mostly below about 43%; further: 0% is about no effect
Sm TGR block = qHTS Assay for the Inhibitors of Schistosoma Mansoni Peroxiredoxins; Schistosoma mansoni thioredoxin glutathione reductase (TGR), Q962Y6; purified TGR, DTNB reduction, TNB absorbance 405 nm; Potency, µM (titrated, usually from 114 µM), for the others: at the highest dose activity change, negative = inhibition, hits mostly inhibitors; 3% of 360,000 active; further: potency means the concentration at half of the fitted maximal effect; on the % scale 0 is the no-effect control and ±100 the full control effect; nearly all actives have a fitted effect of over 60% in size
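TGR 20 nM + NADPH 100 uM (dispensed conc.), cpd preinc 15 min RT; start with NADPH (500 uM addition) then DTNB (15 mM addition). Kinetic TNB absorbance, 405 nm filter. Four-parameter Hill fit across titration.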
Pf growth 96h = Primary qHTS for delayed death inhibitors of the malarial parasite plastid, 96 hour incubation; Potency, µM (series often up to 28.7 µM), without a hit: at the top dose activity change, negative = inhibition, hits mostly inhibitors; 6.9% of 320,000 active; AID 504834, 2011; P. falciparum luciferase reporter growth, 96 h; further: potency means the concentration at half of the fitted maximal effect; on the % scale 0 is the no-effect control and ±100 the full control effect
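Infected RBCs, 2% Hct / 0.05% parasitemia final; luciferase-reporter P. falciparum; cpd 96 h, 37 C, 5% CO2; luciferase detection reagent; luminescence.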
Cycloheximide cs = Cycloheximide Counterscreen for Small Molecule Inhibitors of Shiga Toxin; cell reporter, cycloheximide protein synthesis inhibition counterscreen; AID 2314, 2010; max response, %; 12% of 300,000 active; in the data active means max response mostly above about 13%, no sharp cut-off; inactive means mostly below about 14%; further: read at 38.3 µM for the half of the compounds with a filed dose; 0% is about no effect
Active calls of the source: *. In the library only some 21% were active in any assay of this set; here they are far more common. Unless noted, the call rests on the fitted dose curve; in most records, active means well fitted curve in the direction sought with a large enough effect; inconclusive means small, poorly fitted or top-dose-only effect, or another doubt; inactive means no such curve, though single readings can be large; an effect the other way counts as inactive or inconclusive.

For O=C(Nc1cc(Cl)cc(Cl)c1)c1cccc(OC(F)F)c1 the results were NS1 function inh -146%, Shiga inhibitor 17, Sm TGR block 36%, Pf growth 96h inconclusive and Cycloheximide cs 15*.
Screening COc1ccc(C2=NN(C(N)=S)C(c3ccccc3)C2)cc1 (stereo not drawn) returned Pf growth 48h inconclusive, Shiga inhibitor 51*, Sm TGR block -11%, Pf growth 96h 21% and Cycloheximide cs 32*.
COC(=O)c1ccccc1N/C=C/C(=O)c1ccc(Br)cc1 was read as NS1 function inh -2%, Pf growth 48h 74%, Shiga inhibitor 27*, Sm TGR block -10%, Pf growth 96h inconclusive and Cycloheximide cs 43*.
For COc1ccc(CNC(=O)C/C(C)=N/NC(=O)Cc2ccc(OC)cc2)cc1 the results were NS1 function inh 17%, Pf growth 48h 11%, Shiga inhibitor -5, Sm TGR block 1%, Pf growth 96h -2% and Cycloheximide cs -1.
`Cc1cccc(-c2nnc(SCC(=O)NC3CCCC3)o2)c1` gave NS1 function inh -1%, Pf growth 48h 58%, Shiga inhibitor 26, Sm TGR block -5%, Pf growth 96h -1% and Cycloheximide cs -3.
For CCOc1ccc(NC(=O)Nc2cccnc2)cc1 the results were NS1 function inh -2%, Pf growth 48h 51%, Shiga inhibitor 60*, Sm TGR block 8%, Pf growth 96h 11% and Cycloheximide cs 25*.
Screening O=C(Nc1cccc(-c2cn3ccccc3n2)c1)c1ccccc1 returned Pf growth 48h inconclusive, Shiga inhibitor 57*, Sm TGR block 0%, Pf growth 96h 53% and Cycloheximide cs 34*.
`Cc1ccc(C(=O)COC(=O)c2cnccn2)cc1` gave NS1 function inh -2%, Pf growth 48h 11%, Shiga inhibitor -2, Sm TGR block 0% and Cycloheximide cs -2.
CCCCCCCCCCCCCC/C(C(=O)O)=C(\C)C(=O)O was read as Shiga inhibitor -5 and Cycloheximide cs -8.
For CCCCNC(=S)N/N=C/c1ccccc1F the results were NS1 function inh -5%, Pf growth 48h 48%, Shiga inhibitor 19, Sm TGR block -2%, Pf growth 96h 0% and Cycloheximide cs 16*.
For Oc1ccccc1C1=NCCNC(C(F)(F)C(F)F)=C1 the results were NS1 function inh 3%, Pf growth 48h 5%, Shiga inhibitor -11, Sm TGR block -31% and Cycloheximide cs -3.
`COc1ccc(/C=N/NC(=O)c2ccccc2O)cc1COc1ccccn1` gave NS1 function inh -7%, Pf growth 48h -18%, Shiga inhibitor 41*, Sm TGR block 2%, Pf growth 96h 0% and Cycloheximide cs 23*.
`CCOC(=O)C1=C(C)N=c2s/c(=C\c3ccc(OC(C)=O)cc3)c(=O)n2C1/C=C/c1ccccc1` (stereo not drawn) gave NS1 function inh 34%, Pf growth 48h 2%, Shiga inhibitor 7, Sm TGR block 27%, Pf growth 96h inconclusive and Cycloheximide cs -2.
For COC(=O)c1[nH]c2ccccc2c1NC(=O)CN1CCN(Cc2ccc3c(c2)OCO3)CC1 the results were NS1 function inh 6%, Pf growth 48h inconclusive, Shiga inhibitor -4, Sm TGR block 55% and Cycloheximide cs 7.
Screening CC1CCN(CC[S-])CC1.O.O.[Cl][Pt] returned NS1 function inh 5%.
`COc1cccc(CN(C)Cc2nc(Cc3ccccc3Cl)no2)c1` gave NS1 function inh -11%, Pf growth 48h 0%, Shiga inhibitor -9, Sm TGR block 19%, Pf growth 96h 79% and Cycloheximide cs -2.
For CCOc1ccccc1NC(=O)CSc1nnc(-c2cccnc2)o1 the results were Pf growth 48h 22%, Sm TGR block -12% and Pf growth 96h 80%.
`COc1cccc(CNC(=O)CCC2CCCN(C(=O)c3cccc(Cl)c3)C2)c1` (stereo not drawn) gave NS1 function inh -4%, Pf growth 48h -22%, Shiga inhibitor -14, Sm TGR block 2%, Pf growth 96h 1% and Cycloheximide cs -2.
Screening CCCCOc1ncnc2c1[nH]c1ccc(OCC)cc12 returned NS1 function inh -10%, Pf growth 48h 32%, Shiga inhibitor 9, Sm TGR block 7%, Pf growth 96h 5% and Cycloheximide cs 12.
COc1cc(/C=C2/SC(=S)N(Cc3ccccc3)C2=O)cc(Cl)c1O was read as NS1 function inh 5%, Pf growth 48h inconclusive, Shiga inhibitor -9, Sm TGR block inconclusive, Pf growth 96h 0% and Cycloheximide cs -3.
`COc1ccc(/C(C)=N/NC(=O)c2ccccc2OCc2ccccc2)c(OC)c1` gave NS1 function inh -20%, Pf growth 48h inconclusive, Shiga inhibitor 165*, Sm TGR block 7%, Pf growth 96h 19% and Cycloheximide cs 33*.
For CC(C(=O)OCC(=O)Nc1cccc(S(=O)(=O)N2CCOCC2)c1)N1C(=O)c2ccccc2C1=O (stereo not drawn) the results were Pf growth 48h -4%, Shiga inhibitor 39, Sm TGR block -32%, Pf growth 96h 2% and Cycloheximide cs -5.
`COc1cc2ccccc2cc1C(=O)N/N=C/c1ccc2c(c1)OCO2` gave NS1 function inh 0%, Pf growth 48h 8%, Shiga inhibitor 7, Sm TGR block 4%, Pf growth 96h -3% and Cycloheximide cs 4.
Screening Cc1ccccc1NC(=O)N1C2CCCC1CC(NC(=O)C(C)(C)C)C2 (stereo not drawn) returned NS1 function inh -1%, Pf growth 48h 0%, Shiga inhibitor 28, Sm TGR block 1%, Pf growth 96h 12µM* and Cycloheximide cs -3.
Screening Cc1ccc2c(=O)cc(C(=O)Nc3cccc(C(F)(F)F)c3)oc2c1C returned Sm TGR block -1%.
Screening Oc1ccccc1C1C=C(c2ccc3c(c2)OCO3)NC(c2cccc(Br)c2)N1 (stereo not drawn) returned Shiga inhibitor 93* and Cycloheximide cs 28*.
`CC(C)C[C@H](NC(=O)[C@H]1O[C@@H]1C(=O)O)C(=O)NCCCCN=C(N)N` gave Shiga inhibitor -5 and Cycloheximide cs -5.
`Cc1ccc(S(=O)(=O)N2CCCCC2)cc1NC(=O)CNc1ccccc1N1CCCC1=O` gave Pf growth 48h 13µM*, Sm TGR block -4% and Pf growth 96h inconclusive.
`COC(=O)c1ccc(NC(=O)c2cc(=O)c3ccc(C)cc3o2)cc1` gave Sm TGR block -8%.
CCOC(=O)N1CCC(NC(=O)c2sc3nc4n(c(=O)c3c2C)CCCC4)CC1 was read as NS1 function inh -5%, Shiga inhibitor -8, Sm TGR block 3%, Pf growth 96h 2.3µM* and Cycloheximide cs -3.

Source: PubChem BioAssay (National Center for Advancing Translational Sciences (NCATS))
